According to PubChem BioAssay (EPA / NIEHS):
“And” between values parts separate entries of the source, which are not always exact repeats. Equal values may be shown once. Results filed as inconclusive are left out. Where a structure was tested more than once in an assay, its records may differ in their call. The source made the active and inactive calls. The calls were made as follows, unless noted: active = hit-call score of the fitted dose curve at least 0.9, where 1 is the maximum; inactive = score below 0.9.

Assays:
[1] = target: Nuclear respiratory factor 1 (Homo sapiens) (UniProt Q16656); assay: ATG_NRF1_CIS: Attagene CIS-FACTORIAL HepG2 Assay for human Nuclear Respiratory Factor 1 (NRF1) Orphan Gene (AID 2282987); details: HepG2 NRF1 cis-element reporter, Attagene multiplex; actives raise or lower the signal
Method in brief: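 Endogenous NRF1-driven reporter transcription measured in transiently transfected human HepG2 liver cells. Readout: reporter mRNA by RT-PCR and capillary electrophoresis with fluorescence detection, 24 h post-dosing. Gain or loss of signal fitted relative to DMSO baseline.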

[2] = ATG_NFI_CIS: Attagene CIS-FACTORIAL HepG2 Assay for human Nuclear Factor I (NFI) (AID 2282989); details: HepG2 cis-regulatory reporter, NFI response element transcription; actives raise or lower the signal
Method in brief: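 Reporter transcripts were measured by RT-PCR with fluorescent primer extension and capillary electrophoresis 24 h post-treatment. HepG2 cells carried transiently transfected cis-regulated reporter constructs reporting endogenous factor activity; gain or loss fitted against DMSO baseline.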

[3] = target: Myc proto-oncogene protein (Homo sapiens) (UniProt P01106); assay: ATG_Myc_CIS: Attagene CIS-FACTORIAL HepG2 Assay for human Myelocytomatosis (Myc) Proto-Oncogene Transcription Factor (AID 2282990); details: HepG2, Attagene cis-reporter transcription factor activity; actives raise or lower the signal
Method in brief: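 After 24 h chemical treatment of HepG2 cells carrying multiplexed cis-regulated reporter constructs, reporter transcripts quantified by RT-PCR and capillary electrophoresis of fluorescent fragments. Gain or loss fitted against DMSO baseline.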

[4] = ATG_NF_kB_CIS: Attagene CIS-FACTORIAL HepG2 Assay for human Nuclear Factor Kappa B (NF-kB) (AID 2282991); details: HepG2 Attagene cis-factorial NF-kB reporter mRNA; actives raise or lower the signal
Method in brief: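 Read-out: reporter transcript levels quantified by RT-PCR plus capillary electrophoresis of 6-FAM-labelled, HpaI-cut fragments. Transfected HepG2 cells, 24 h compound exposure, endogenous NF-kB-driven cis element; gain or loss scored versus DMSO.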

[5] = ATG_NRF2_ARE_CIS: Attagene CIS-FACTORIAL HepG2 Assay for human Nuclear Factor Erythroid 2 Related Factor 2 (NFR2) response to Antioxidant Response Elements (ARE) (AID 2282992); details: HepG2 Attagene ARE/NRF2 reporter, transcription factor activity; actives raise or lower the signal
Method in brief: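 Transient MRTU transfection of HepG2; 24 h compound exposure; TriZol RNA, RT with oligo(dT), PCR, 6-FAM primer extension, HpaI cut, CE. Bidirectional fit vs DMSO.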

[6] = ATG_Oct_MLP_CIS: Attagene CIS-FACTORIAL HepG2 Assay for human Octamer-Binding Transcription Factor (Oct) (AID 2282993); details: HepG2 Attagene cis-factorial Oct reporter, mRNA; actives raise or lower the signal
Method in brief: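 Readout is reporter transcript level from RT-PCR with fluorescent primer extension and capillary electrophoresis, fitted in both directions against DMSO. Transfected HepG2 reporter units report endogenous factor activity after 24 h dosing.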

[7] = target: Cellular tumor antigen p53 (Homo sapiens) (UniProt P04637); assay: ATG_p53_CIS: Attagene CIS-FACTORIAL HepG2 Assay for human p53 Transcription Factor (AID 2282994); details: HepG2 p53 cis-element reporter, Attagene mRNA; actives raise or lower the signal
Method in brief: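 HepG2, transient MRTU transfection (cis promoter elements, endogenous TFs); 24 h dosing; RNA isolation, RT-PCR, 6-FAM primer extension, HpaI digest, CE fluorescence; bidirectional fit vs DMSO.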

[8] = target: human Peroxisome Proliferator-activated Receptor alpha (PPARa), PPARA (gene 5465) (UniProt Q07869); assay: ATG_PPARa_TRANS: Attagene TRANS-FACTORIAL HepG2 Assay for human Peroxisome Proliferator-activated Receptor alpha (PPARa) (AID 2283001; active = hit-call score of the fitted dose curve at least 0.9, where 1 is the maximum;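 as to AC50: potency for gain of reporter signal over DMSO so agonist or activator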)
Method in brief: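 Reporter transcripts from GAL4-UAS units in transfected HepG2 were quantified 24 h after dosing. Detection used reverse transcription, PCR, fluorescent primer extension and capillary electrophoresis, with DMSO as baseline.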

[9] = target: human Peroxisome Proliferator-activated Receptor delta (PPARd), PPARD (gene 5467) (UniProt Q03181); assay: ATG_PPARd_TRANS: Attagene TRANS-FACTORIAL HepG2 Assay for human Peroxisome Proliferator-activated Receptor delta (PPARd) (AID 2283002; active = hit-call score of the fitted dose curve at least 0.9, where 1 is the maximum)
Method in brief: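 Read-out is induced reporter mRNA, quantified by RT-PCR with fluorescent labelling and capillary electrophoresis after 24 h dosing. Cells are HepG2 transiently carrying multiple GAL4-UAS reporter units driven by exogenous NR-GAL4 chimeras; DMSO serves as baseline.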

[10] = BSK_3C_Proliferation: Cell Proliferation Assessment in the BioMAP Diversity Plus: 3C Assay (AID 2283006); details: primary human endothelial cells (HUVEC);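 also: potency may reflect either rise or fall in cell number versus DMSO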
Method in brief: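 Human umbilical vein endothelial cells were grown sub-confluent and exposed to chemical for 48 h, then fixed with 10% TCA and stained with 0.1% sulforhodamine B; absorbance at 560 nm gave relative cell number, fitted bidirectionally against DMSO baseline.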

[11] = target: Peroxisome proliferator-activated receptor gamma (Homo sapiens) (UniProt P37231); assay: ATG_PPARg_TRANS: Attagene TRANS-FACTORIAL HepG2 Assay for human Peroxisome Proliferator-activated Receptor-gamma (PPARg) (AID 2283007; active = hit-call score of the fitted dose curve at least 0.9, where 1 is the maximum)
Method in brief: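 Read-out: reporter mRNA induction, detected by fluorescence after RT-PCR and capillary electrophoresis. Transiently transfected human HepG2 liver cells carrying a chimeric NR-Gal4 construct were dosed for 24 h; activity was fitted upward relative to DMSO.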

[12] = target: Nuclear receptor subfamily 1 group I member 2 (Homo sapiens) (UniProt O75469); assay: ATG_PXR_TRANS: Attagene TRANS-FACTORIAL HepG2 Assay for human Pregnane X Receptor (PXR) (AID 2283008; active = hit-call score of the fitted dose curve at least 0.9, where 1 is the maximum)
Method in brief: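 Read-out is fluorescence of labelled reporter cDNA fragments separated by capillary electrophoresis after RT-PCR and HpaI digestion. Source: HepG2 cells carrying PXR-GAL4/UAS reporter constructs, treated 24 h; activity fitted upward relative to DMSO.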

[13] = BSK_3C_TissueFactor: BioMAP Diversity Plus: 3C Assay for Tissue Factor Biomarker Activity (AID 2282997); details: BioMAP 3C HUVEC, tissue factor biomarker readout; actives raise or lower the signal
Method in brief: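 Endothelial monolayers (human umbilical vein, primary) are dosed, incubated 24 h, and assayed for Tissue Factor by ELISA; DMSO serves as negative control for bidirectional fitting.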

[14] = BSK_3C_uPAR: BioMAP Diversity Plus: 3C Assay for Urokinase-type plasminogen activator receptor (uPAR) Biomarker Activity (AID 2282998); details: BioMAP 3C HUVEC, uPAR biomarker ELISA; actives raise or lower the signal
Method in brief: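 Cell-surface uPAR on HUVEC (3C system) read by ELISA at 24 h post-treatment, with DMSO as baseline and fitting in both directions. Parallel cultures stained with SRB to flag overt cytotoxicity.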

[15] = BSK_3C_VCAM1: BioMAP Diversity Plus: 3C Assay for Vascular cell adhesion molecule 1 (VCAM1) Biomarker Activity (AID 2282999); details: BioMAP 3C HUVEC, VCAM1 ELISA, cytokine-stimulated; actives raise or lower the signal
Method in brief: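 Endothelial cells from human umbilical vein are treated with test chemical. At 24 h, VCAM-1 is measured by ELISA, and responses in either direction are fitted relative to DMSO.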

[16] = BSK_4H_Eotaxin3: BioMAP Diversity Plus: 4H Assay for Eotaxin 3 Biomarker Activity (AID 2283000); details: primary human endothelial cells (HUVEC); actives raise or lower the signal
Method in brief: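 ELISA quantitation of CCL26 (Eotaxin-3) protein from chemically dosed human vascular endothelial cells at 24 h; increases and decreases both scored relative to DMSO-treated baseline.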

[17] = read-out: Intercellular Adhesion Molecule 1 (ICAM1), ICAM1 (gene 3383); assay: BSK_3C_ICAM1: BioMAP Diversity Plus: 3C Assay for Intercellular Adhesion Molecule 1 (ICAM1) Biomarker Activity (AID 2283003); details: primary human endothelial cells (HUVEC); actives raise or lower the signal
Method in brief: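 Primary human umbilical vein endothelial cells in the BioMAP 3C system were exposed to chemicals for 24 h, then ICAM-1 was quantified by ELISA. Activity was fitted bidirectionally against the DMSO negative control baseline.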

Measured: AC50

Cellular tumor antigen p53 (Homo sapiens), sequence (P04637 whole entry, looked up): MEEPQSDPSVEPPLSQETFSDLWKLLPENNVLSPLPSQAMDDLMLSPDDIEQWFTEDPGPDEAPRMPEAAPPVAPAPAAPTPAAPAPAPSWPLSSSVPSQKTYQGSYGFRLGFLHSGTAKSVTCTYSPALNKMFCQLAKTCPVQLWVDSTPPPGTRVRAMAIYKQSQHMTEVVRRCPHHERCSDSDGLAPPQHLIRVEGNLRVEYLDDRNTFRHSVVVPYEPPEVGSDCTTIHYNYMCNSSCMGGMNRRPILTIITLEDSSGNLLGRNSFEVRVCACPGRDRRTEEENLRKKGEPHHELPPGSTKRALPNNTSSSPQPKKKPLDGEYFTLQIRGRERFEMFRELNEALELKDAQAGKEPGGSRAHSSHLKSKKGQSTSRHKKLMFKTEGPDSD
Peroxisome proliferator-activated receptor gamma (Homo sapiens), sequence (P37231 whole entry, looked up, the tested form may be a part): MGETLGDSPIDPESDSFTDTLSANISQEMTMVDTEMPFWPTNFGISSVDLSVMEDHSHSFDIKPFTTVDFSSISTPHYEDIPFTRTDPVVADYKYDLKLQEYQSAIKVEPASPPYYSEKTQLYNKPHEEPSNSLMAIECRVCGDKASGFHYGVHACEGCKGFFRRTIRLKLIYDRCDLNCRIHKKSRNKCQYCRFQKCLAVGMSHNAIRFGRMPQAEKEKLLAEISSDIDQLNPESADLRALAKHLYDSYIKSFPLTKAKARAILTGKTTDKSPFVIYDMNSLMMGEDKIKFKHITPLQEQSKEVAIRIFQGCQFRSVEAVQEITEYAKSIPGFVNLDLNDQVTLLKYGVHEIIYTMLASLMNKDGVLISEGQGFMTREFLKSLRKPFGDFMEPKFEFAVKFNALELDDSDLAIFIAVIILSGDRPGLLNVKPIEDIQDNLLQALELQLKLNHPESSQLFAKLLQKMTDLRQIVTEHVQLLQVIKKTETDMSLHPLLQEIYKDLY
human Peroxisome Proliferator-activated Receptor alpha (PPARa), PPARA (gene 5465), sequence (Q07869 whole entry, looked up, the tested form may be a part): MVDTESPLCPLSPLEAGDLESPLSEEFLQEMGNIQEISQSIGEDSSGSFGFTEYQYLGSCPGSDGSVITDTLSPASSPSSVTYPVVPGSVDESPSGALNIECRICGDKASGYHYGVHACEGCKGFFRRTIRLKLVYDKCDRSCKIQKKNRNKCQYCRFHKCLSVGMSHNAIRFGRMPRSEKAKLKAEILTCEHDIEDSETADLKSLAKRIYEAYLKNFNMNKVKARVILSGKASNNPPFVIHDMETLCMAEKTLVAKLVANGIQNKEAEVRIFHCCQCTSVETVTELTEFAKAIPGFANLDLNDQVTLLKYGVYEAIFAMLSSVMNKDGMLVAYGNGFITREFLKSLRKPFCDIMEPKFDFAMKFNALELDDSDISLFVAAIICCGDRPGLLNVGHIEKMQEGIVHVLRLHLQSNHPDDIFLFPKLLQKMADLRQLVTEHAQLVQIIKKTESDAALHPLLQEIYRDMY
human Peroxisome Proliferator-activated Receptor delta (PPARd), PPARD (gene 5467), sequence (Q03181 whole entry, looked up, the tested form may be a part): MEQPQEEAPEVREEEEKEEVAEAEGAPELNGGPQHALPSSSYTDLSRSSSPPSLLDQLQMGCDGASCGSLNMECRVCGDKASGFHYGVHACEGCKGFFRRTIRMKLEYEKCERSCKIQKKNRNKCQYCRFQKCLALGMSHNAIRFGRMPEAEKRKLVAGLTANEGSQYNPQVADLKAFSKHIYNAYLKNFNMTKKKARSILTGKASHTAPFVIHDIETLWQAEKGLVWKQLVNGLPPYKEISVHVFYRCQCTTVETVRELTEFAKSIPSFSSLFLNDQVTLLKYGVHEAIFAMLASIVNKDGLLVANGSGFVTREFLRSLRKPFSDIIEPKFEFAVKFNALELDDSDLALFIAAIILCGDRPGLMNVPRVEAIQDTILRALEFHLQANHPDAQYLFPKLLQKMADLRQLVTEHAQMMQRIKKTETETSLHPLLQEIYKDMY
Nuclear receptor subfamily 1 group I member 2 (Homo sapiens), sequence (O75469 whole entry, looked up, the tested form may be a part): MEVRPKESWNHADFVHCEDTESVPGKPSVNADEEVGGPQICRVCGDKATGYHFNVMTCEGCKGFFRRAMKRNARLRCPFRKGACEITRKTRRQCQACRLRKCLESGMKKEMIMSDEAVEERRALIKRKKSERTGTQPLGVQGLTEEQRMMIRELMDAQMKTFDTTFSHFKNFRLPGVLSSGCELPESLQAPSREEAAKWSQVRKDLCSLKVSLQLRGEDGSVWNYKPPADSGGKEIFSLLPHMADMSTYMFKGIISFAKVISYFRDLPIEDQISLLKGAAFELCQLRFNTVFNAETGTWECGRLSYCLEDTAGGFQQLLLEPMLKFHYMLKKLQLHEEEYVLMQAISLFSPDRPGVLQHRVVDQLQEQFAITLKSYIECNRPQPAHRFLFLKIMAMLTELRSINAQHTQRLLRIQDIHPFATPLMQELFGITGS
Myc proto-oncogene protein (Homo sapiens), sequence (P01106 whole entry, looked up, the tested form may be a part): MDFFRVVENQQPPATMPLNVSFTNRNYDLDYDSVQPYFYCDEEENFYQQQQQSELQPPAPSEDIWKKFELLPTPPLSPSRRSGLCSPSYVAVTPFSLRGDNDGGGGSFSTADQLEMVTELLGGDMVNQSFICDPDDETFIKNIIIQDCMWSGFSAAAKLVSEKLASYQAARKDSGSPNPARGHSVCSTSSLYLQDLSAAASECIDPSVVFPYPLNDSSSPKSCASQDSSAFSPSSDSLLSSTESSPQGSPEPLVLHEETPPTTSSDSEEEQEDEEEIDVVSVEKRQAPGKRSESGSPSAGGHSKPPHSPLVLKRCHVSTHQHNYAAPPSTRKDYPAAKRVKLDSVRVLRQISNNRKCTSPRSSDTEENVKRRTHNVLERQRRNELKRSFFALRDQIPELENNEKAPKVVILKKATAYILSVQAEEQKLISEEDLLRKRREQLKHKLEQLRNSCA
Nuclear respiratory factor 1 (Homo sapiens), sequence (Q16656 whole entry, looked up): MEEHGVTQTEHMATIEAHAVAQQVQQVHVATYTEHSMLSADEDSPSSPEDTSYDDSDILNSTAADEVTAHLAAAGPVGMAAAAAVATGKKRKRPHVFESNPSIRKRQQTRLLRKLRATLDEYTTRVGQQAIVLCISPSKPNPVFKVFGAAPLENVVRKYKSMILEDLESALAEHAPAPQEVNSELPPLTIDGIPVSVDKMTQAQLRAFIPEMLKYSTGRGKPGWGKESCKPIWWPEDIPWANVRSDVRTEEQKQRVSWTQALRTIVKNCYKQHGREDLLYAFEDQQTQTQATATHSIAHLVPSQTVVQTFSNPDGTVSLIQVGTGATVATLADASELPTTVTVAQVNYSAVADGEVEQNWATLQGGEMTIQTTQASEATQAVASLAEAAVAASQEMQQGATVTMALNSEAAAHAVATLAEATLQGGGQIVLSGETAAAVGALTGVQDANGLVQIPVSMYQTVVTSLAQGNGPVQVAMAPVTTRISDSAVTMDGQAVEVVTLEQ

FC(F)(I)C(F)(F)C(F)(F)C(F)(F)C(F)(F)C(F)(F)I
inactive: [1] | [2] | [3] | [4] | [6] | [7] | [9]
active: [5] 11.1 µM | [8] 27.3 µM | [10] 12.9 µM [middle of 5 runs] | [11] 14.4 µM | [12] 33.4 µM

CC#C[C@]1(O)CC[C@H]2[C@@H]3CCC4=CC(=O)CCC4=C3[C@@H](c3ccc(N(C)C)cc3)C[C@@]21C
inactive: [1] | [2] | [3] | [4] | [13] | [9] | [17] | [12]
active: [1] 170 µM | [2] 153 µM and 64.1 µM and 34.2 µM | [3] 160 µM and 100 µM | [4] 67.9 µM | [5] 28.1 µM [middle of 4 runs] | [14] 31.2 µM | [15] 32.2 µM | [16] 38.1 µM | [10] 28.6 µM | [11] 193 nM [middle of 4 runs] | [12] 777 nM and 356 nM and 928 nM

O=c1c(-c2ccc(O)cc2)coc2cc(O)ccc12
active: [6] 100 µM | [13] 15.7 µM | [10] 20 µM
inactive: [1] | [2] | [3] | [4] | [5] | [6] | [7] | [14] | [15] | [16] | [8] | [9] | [17] | [12]
